This is a sample that favours compounds with a hit; in the whole collection about 13% have one here.
KDM4E inh – qHTS Assay for Inhibitors of Human Jumonji Domain Containing 2E (JMJD2E) | 230,000 compounds, 1.6% hits | Potency, µM (highest dose often 57.1 µM), for inactives: top-dose activity change, negative = inhibition, usual class: inhibitors | JMJD2E catalytic domain, FDH-coupled NADH fluorescence (FDH is formaldehyde dehydrogenase);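 also: potency is read from the fitted curve at half-maximal effect; 0% = wells with enzyme and -100% = buffer wells without enzyme; nearly all actives have a fitted effect of over 50% in size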
Target sequence (B2RXH2 1-337 limits assumed): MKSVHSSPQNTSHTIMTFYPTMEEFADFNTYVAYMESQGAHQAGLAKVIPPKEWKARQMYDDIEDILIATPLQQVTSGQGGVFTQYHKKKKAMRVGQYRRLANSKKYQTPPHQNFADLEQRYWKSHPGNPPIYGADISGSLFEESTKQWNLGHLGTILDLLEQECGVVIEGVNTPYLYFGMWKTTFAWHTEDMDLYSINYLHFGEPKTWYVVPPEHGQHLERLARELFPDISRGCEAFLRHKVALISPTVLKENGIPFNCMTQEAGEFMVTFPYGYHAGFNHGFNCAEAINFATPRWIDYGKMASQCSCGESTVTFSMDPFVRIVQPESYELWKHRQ
G9a block – qHTS Assay for Inhibitors of Histone Lysine Methyltransferase G9a | G9a H3K9 monomethylation, AlphaScreen, 2 h | Potency, µM (series often up to 102 µM), for the others: at the top dose activity, negative = inhibition, usual class: inhibitors | 350,000 compounds, 8.8% hits; also: potency is read from the fitted curve at half-maximal effect; % is scaled to controls: 0 for no effect and ±100 for the full control effect; nearly all actives have a fitted effect of over 75% in size
Target sequence (Q96KQ7 913-1193 limits assumed): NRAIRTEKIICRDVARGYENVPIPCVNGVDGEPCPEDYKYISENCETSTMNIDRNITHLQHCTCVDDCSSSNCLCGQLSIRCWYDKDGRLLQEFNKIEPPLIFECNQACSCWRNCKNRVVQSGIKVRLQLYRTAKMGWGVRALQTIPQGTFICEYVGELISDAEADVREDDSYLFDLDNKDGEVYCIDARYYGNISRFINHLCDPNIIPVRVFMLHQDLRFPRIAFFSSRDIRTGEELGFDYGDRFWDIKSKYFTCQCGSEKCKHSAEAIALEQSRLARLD
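Readings reflect AlphaScreen signal from monomethyl-H3K9 antibody detection. HMT at 20 nM; substrate b-H3K9 500 nM; cofactor SAM 20 uM; 2 h RT reaction; compounds tested as titrations in qHTS with 15 min preincubation.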
Lamin A splicing – qHTS Assay for Modulators of Lamin A Splicing; HeLa LMNA splicing GFP/RFP minigene ratio, 48 h; Potency, µM (titrated, usually from 46.1 µM), for inactives: top-dose ratio change, negative = inhibition, hits mostly inhibitors; 200,000 compounds, 0.01% hits; AID 1487, 2009; active = well fitted inhibition curve with a large enough effect in the signal ratio, with a control signal flat, not every such curve was filed as active; inconclusive = small, poorly fitted or top-dose-only effect, or effect the other way, or a change in a side signal; the % refers to the signal ratio; also: potency is read from the fitted curve at half-maximal effect; % is scaled to controls: 0 for no effect and ±100 for the full control effect
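S3 HeLa stable clones carrying a lamin A-EGFP splicing minigene plus DsRed2 were seeded at 600 cells/well in Opti-MEM with 2% FBS, pin-dosed and incubated 48 h at 37°C. Acumen cytometry (488 nm) gave the GFP/RFP total-intensity ratio.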
ALDH1A1 block – qHTS Assay for Inhibitors of Aldehyde Dehydrogenase 1 (ALDH1A1); Aldehyde dehydrogenase 1A1 (Homo sapiens), P00352; Purified ALDH1A1, NADH fluorescence, propionaldehyde substrate; Potency, µM (titrated, usually from 75.3 µM), for the others: at the highest dose activity, negative = inhibition, usual class: inhibitors; 220,000 compounds, 7.3% hits; AID 1030, 2008; active = well fitted inhibition curve with a large enough effect, not every such curve was filed as active; inconclusive = small, poorly fitted or top-dose-only effect, or another doubt; inactive = no such curve, though single readings can be large or run the other way;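 also: potency is read from the fitted curve at half-maximal effect; plate controls were no enzyme wells and a reference inhibitor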
miR-21 reporter – qHTS Assay for Modulators of miRNAs and/orActivators of miR-21 | HeLa miR-21 FLuc reporter, luciferase, 48 h | Potency, µM (titrated, usually from 38.3 µM), inactives show top-dose activity change, positive = activation, hits mostly activators | 340,000 tested, under 10 active | AID 2288, 2010;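 also: % of control where 0% means no effect; miR-21 action dims this reporter so a rising signal means less miR-21 action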
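HeLa miR-21-FLuc reporter line, endogenous miR-21; 2000 cells/well in DMEM/10% FBS; compound titration up to ~40uM final, 48 h, 37 degree Celsius; luciferase detection reagent, 15 min lysis, CCD luminescence.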
Sfp PPTase inh – qHTS Assay for Inhibitors of Bacillus subtilis Sfp phosphopantetheinyl transferase (PPTase); 4'-phosphopantetheinyl transferase ffp (Bacillus subtilis), Q9F4F7; Biochemical Sfp PPTase activity, qHTS; Potency, µM, inactives show largest response in the series, negative = inhibition, actives largely listed as inhibitors; 310,000 compounds, 3.5% hits; AID 1490, 2009;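 also: the enzyme is Sfp with the accession as filed and its product quenches rhodamine fluorescence; potency is read from the fitted curve at half-maximal effect; 0% = enzyme reaction without inhibitor and -100% = no enzyme wells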
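Compounds were incubated with enzyme (final 15 nM) for 15 min at room temperature before substrate addition started the reaction. Fluorescence at 525 nm excitation, 598 nm emission was recorded immediately and after 30 minutes.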
* hit, by the source's call; [ ] = remark or other dose. Unless noted, calls follow the shape of the dose curve; as a rule, active = well fitted curve in the direction sought with a large enough effect; inconclusive = small, poorly fitted or top-dose-only effect, or another doubt; inactive = no such curve, though single readings can be large; an effect the other way counts as inactive or inconclusive.

How did CC(CN(C)C)NC(=O)c1ccc(Cc2nc3ccccc3[nH]2)cc1 (stereo unspecified) do in these assays?
ALDH1A1 block: 18%

Results for CCCC[n+]1c(C)sc2ccc(C)cc21 ?
KDM4E inh: inconclusive; G9a block: -48%; Lamin A splicing: inconclusive; ALDH1A1 block: 5%; miR-21 reporter: 1%; Sfp PPTase inh: -10%

What do the screens show for `O=[N+]([O-])c1ccc(N2CCN(S(=O)(=O)c3ccccc3)CC2)cc1`?
G9a block: -5%; miR-21 reporter: -1%; Sfp PPTase inh: -15%

How did Cc1nn(C(C)C(=O)NCCCN2CCCCC2C)c(=O)c2c1sc1ccccc12 (stereo unspecified) do in these assays?
G9a block: 24%; miR-21 reporter: -5%; Sfp PPTase inh: 28%

Results for CCCN(CCC)C(=O)CC(c1ccc(F)cc1)c1ccco1 (stereo unspecified) ?
KDM4E inh: -1%; G9a block: 45µM*; Lamin A splicing: 2%; ALDH1A1 block: inconclusive; miR-21 reporter: -1%; Sfp PPTase inh: -26%

Results for CC(C)[C@H](NC(=O)OC(C)(C)C)[C@@H](O)CC(=O)OC(C)(C)C ?
ALDH1A1 block: 2%[13.5 µM]; Sfp PPTase inh: 30%

How did COc1ccc(C(=O)OC/C(O)=C(\C#N)c2nc3ccccc3[nH]2)cc1S(=O)(=O)N1CCOCC1 do in these assays?
KDM4E inh: 0%; G9a block: 79µM*; Lamin A splicing: 4%; ALDH1A1 block: 12%; miR-21 reporter: -1%; Sfp PPTase inh: 13%

How did COc1cccc(-c2nccc(NCCc3c[nH]c4ccc(OC)cc34)n2)c1 do in these assays?
G9a block: -2%[0.501 µM]; Lamin A splicing: inconclusive; ALDH1A1 block: 4%; Sfp PPTase inh: -20%

What do the screens show for `O=C(CO/N=C/c1ccc(OC(F)F)cc1)N1CCc2ccccc21`?
KDM4E inh: 2%; G9a block: -1%[59 µM]; Lamin A splicing: -3%; ALDH1A1 block: inconclusive; miR-21 reporter: 4%; Sfp PPTase inh: -4%

Results for CCCCCOc1ccc(C2C(C(=O)c3ccc(C)o3)=C(O)C(=O)N2c2cc(C)on2)cc1 (stereo unspecified) ?
G9a block: 45µM*; miR-21 reporter: 1%; Sfp PPTase inh: 8%

What do the screens show for `COc1ccc(CNCC(=O)Nc2sccc2C#N)cc1`?
KDM4E inh: inconclusive; G9a block: 28µM*; Lamin A splicing: -4%[46 µM]; ALDH1A1 block: inconclusive; miR-21 reporter: -27%; Sfp PPTase inh: inconclusive

Results for CN1CCc2c1nc1ccccc1c2N (tested in a mixture with another compound) ?
G9a block: 79µM*; miR-21 reporter: 0%; Sfp PPTase inh: 4%

How did COc1cccc(NC(=O)c2cccc(N3C(=O)C4C5C=CC(C5)C4C3=O)c2)c1 (stereo unspecified) do in these assays?
miR-21 reporter: 2%; Sfp PPTase inh: 3%

What do the screens show for `Cc1cc2cc(CNC(=O)c3ccco3)ccc2n1C`?
KDM4E inh: -10%; G9a block: inconclusive; miR-21 reporter: -1%; Sfp PPTase inh: 79µM*

How did NS(=O)(=O)c1cccc(NC(=S)NC(=O)C23CC4CC(CC(C4)C2)C3)c1 do in these assays?
KDM4E inh: -2%; G9a block: -44%[59 µM]; Lamin A splicing: inconclusive; ALDH1A1 block: 28µM*; miR-21 reporter: -50%; Sfp PPTase inh: 4%

What do the screens show for `COC(=O)c1ccc(N2NC(=O)/C(=C/c3ccc(OC)c(OC)c3)C2=O)cc1`?
G9a block: inconclusive; miR-21 reporter: -2%; Sfp PPTase inh: 8%

How did CCOc1ccc(NC(=O)CCS(=O)(=O)c2cc3c4c(c2)CCN4C(=O)CC3)cc1 do in these assays?
G9a block: -31%[59 µM]; miR-21 reporter: 0%

What do the screens show for `COc1ccccc1CNC(=O)CCn1nc(C)c2c(C)n(-c3ccccc3)nc2c1=O`?
G9a block: -18%[59 µM]; miR-21 reporter: -1%

How did COCCn1c(=O)c(C)nc2cnc(N3CCOCC3)nc21 do in these assays?
G9a block: 9%[0.501 µM]; Lamin A splicing: 2%; ALDH1A1 block: inconclusive; Sfp PPTase inh: 21%

What do the screens show for `CN(C)C(=S)NC(=NCc1ccc([N+](=O)[O-])cc1)c1ccccc1`?
G9a block: 71µM*; miR-21 reporter: 3%; Sfp PPTase inh: -28%

Results for O=C(NCc1ccc2c(c1)OCO2)c1cccc2c1C(=O)N(C1CCCCC1)C2 ?
KDM4E inh: -2%; G9a block: 4%; Lamin A splicing: -8%; ALDH1A1 block: 1%; miR-21 reporter: -8%; Sfp PPTase inh: -2%

Results for CC(=O)c1ccc(NC(=O)CSc2ccsc2[N+](=O)[O-])cc1 ?
KDM4E inh: -7%; G9a block: 50µM*; ALDH1A1 block: 2%; miR-21 reporter: -15%; Sfp PPTase inh: -10%

What do the screens show for `Cc1ccccc1C(c1c(C)n(C)n(-c2ccccc2)c1=O)c1c(C)n(C)n(-c2ccccc2)c1=O`?
G9a block: 1%[59 µM]; miR-21 reporter: 1%

What do the screens show for `[O-]/C(=C(\C(=S)Nc1ccc(Cl)cc1)[n+]1ccccc1)c1ccc(OC(F)F)cc1`?
KDM4E inh: -3%; G9a block: 11µM*; Lamin A splicing: inconclusive; ALDH1A1 block: inconclusive; miR-21 reporter: -13%; Sfp PPTase inh: 50µM*

How did Cc1ccc(S(=O)(=O)NC(C(=O)Oc2ccc3c(C)c(Cl)c(=O)oc3c2)c2ccccc2)cc1 (stereo unspecified) do in these assays?
KDM4E inh: inconclusive; G9a block: 7.9µM*; Lamin A splicing: -5%; ALDH1A1 block: inconclusive; miR-21 reporter: -11%; Sfp PPTase inh: -9%

Results for COC(=O)c1cc(NC2c3ccccc3C(=O)N2Cc2ccco2)cc(C(=O)OC)c1 (stereo unspecified) ?
KDM4E inh: -6%; G9a block: -1%; Lamin A splicing: 4%; ALDH1A1 block: -3%; miR-21 reporter: -3%; Sfp PPTase inh: 12%

Results for COc1cc(/C=C2\C(=O)NN(c3ccccc3)C2=O)ccc1OCC(N)=O ?
KDM4E inh: -6%; G9a block: 50µM*; Lamin A splicing: inconclusive; ALDH1A1 block: inconclusive; miR-21 reporter: -7%; Sfp PPTase inh: 19%

Results for CC1CCN(C(=O)CSc2nc3[nH]ncc3c(=O)[nH]2)CC1 ?
KDM4E inh: -1%; G9a block: -1%[59 µM]; Lamin A splicing: -4%; ALDH1A1 block: 11µM*; miR-21 reporter: -6%; Sfp PPTase inh: 9%
